Measurements published in PubChem BioAssay (EPA / NIEHS).
Calls of active or inactive are those of the source. How the source made its calls: active means hit-call score of the fitted dose curve at least 0.9, where 1 is the maximum; inactive means score below 0.9.

Assays:
[1] = ATG_CRE_CIS: Attagene CIS-FACTORIAL HepG2 Assay for human cAMP Responsive Element (CRE) binding protein 3 (AID 2282926); settings: HepG2 CRE cis-reporter, Attagene multiplexed mRNA; actives raise or lower the signal
How it was run: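 HepG2 cells transiently transfected with cis-element-driven multiple reporter transcription units; CRE reporter mRNA measured 24 h after dosing by RT-PCR, 6-FAM labelling, HpaI digestion and capillary electrophoresis. Bidirectional fit versus DMSO baseline.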

[2] = ATG_DR4_LXR_CIS: Attagene CIS-FACTORIAL HepG2 Assay for human Liver X Receptor (LXR), DR4 submotif (AID 2282929); settings: HepG2 Attagene DR4 cis-reporter, mRNA transcription; actives raise or lower the signal
How it was run: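 Transiently transfected HepG2 liver cells; cis-regulated reporters; 24 h dosing. RT-PCR plus CE read-out of reporter mRNA. DMSO baseline, bidirectional curve fitting.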

[3] = ATG_AP_1_CIS: Attagene CIS-FACTORIAL HepG2 Assay for human Activator Protein 1 (AP-1) (AID 2282931); settings: HepG2 Attagene cis-factorial AP-1 reporter mRNA; actives raise or lower the signal
How it was run: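 We transfected HepG2 cells transiently with a set of cis-regulated reporter transcription units, dosed them for 24 h, and quantified reporter mRNA via RT-PCR and capillary electrophoresis, scoring gain or loss of signal relative to DMSO.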

[4] = ATG_AP_2_CIS: Attagene CIS-FACTORIAL HepG2 Assay for human Activator Protein 2 (AP-2) (AID 2282932); settings: HepG2 AP-2 cis-reporter, Attagene transcription factor profiling; actives raise or lower the signal
How it was run: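 Step one: transient transfection of HepG2 with reporter transcription units. Step two: 24 h chemical exposure. Step three: RNA extraction, RT-PCR, labelled fragment analysis by capillary electrophoresis; DMSO serves as baseline.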

[5] = molecular target: Transcription factor E2F1 (Homo sapiens) (UniProt Q01094); assay: ATG_E2F_CIS: Attagene CIS-FACTORIAL HepG2 Assay for human E2F Transcription Factor 1 (AID 2282935); settings: HepG2 Attagene cis-reporter, E2F reporter RNA transcripts; actives raise or lower the signal
How it was run: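 Total RNA from 24 h-treated, reporter-transfected HepG2 cells undergoes DNase I treatment, oligo(dT) reverse transcription, PCR and 6-FAM primer extension before capillary electrophoresis.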

[6] = ATG_M_61_CIS: Attagene CIS-FACTORIAL HepG2 Assay for M61 Transcription Factor (Internal Marker) (AID 2282937); settings: HepG2 Attagene CIS-FACTORIAL M61 internal marker reporter; actives raise or lower the signal
How it was run: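 Multiplexed reporter mRNA assay, HepG2 human hepatoma cells, 24 h treatment. Signal: FAM-labelled, HpaI-digested RT-PCR fragments by CE. Fit: bidirectional, baseline DMSO.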

[7] = ATG_EGR_CIS: Attagene CIS-FACTORIAL HepG2 Assay for human Early Growth Response 1 (EGR1) (AID 2282938); settings: HepG2 Attagene CIS-FACTORIAL EGR reporter mRNA; actives raise or lower the signal
How it was run: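 Multiplexed cis-reporter system in human hepatoma HepG2 cells, transiently transfected. Cells are dosed for 24 h; reporter transcripts are amplified, fluorescently tagged and sized by capillary electrophoresis, with DMSO as negative control.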

[8] = ATG_M_19_CIS: Attagene CIS-FACTORIAL HepG2 Assay for M19 Transcription Factor (Internal Marker) (AID 2282939); settings: HepG2 Attagene CIS-FACTORIAL M19 internal marker reporter; actives raise or lower the signal
How it was run: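 Transfect HepG2 with MRTU reporter library → dose chemical, 24 h → isolate total RNA, reverse-transcribe with oligo(dT) → PCR, 6-FAM label, HpaI cut (2 h, 37 C) → capillary electrophoresis. Bidirectional fit vs DMSO.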

[9] = ATG_Ets_CIS: Attagene CIS-FACTORIAL HepG2 Assay for human Erythroblast Transformation Specific (ETS) (AID 2282941); settings: HepG2 ETS cis-reporter transcription, actives raise or lower the signal
How it was run: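 After transient cis-reporter transfection, HepG2 cells receive test chemical for 24 h. Reporter mRNA levels, measured by RT-PCR and capillary electrophoresis fluorescence, are analysed bidirectionally relative to the DMSO baseline.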

[10] = molecular target: Hepatocyte nuclear factor 3-beta (Homo sapiens) (UniProt Q9Y261); assay: ATG_FoxA2_CIS: Attagene CIS-FACTORIAL HepG2 Assay for human Forkhead box A2 (FOXA2) (AID 2282942); settings: HepG2 cis-reporter transcription factor activity, 24 h; actives raise or lower the signal
How it was run: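 Multiplexed cis-element reporter assay in transiently transfected HepG2. Twenty-four hours post-dosing, RNA was reverse-transcribed, amplified, FAM-labelled, HpaI-digested and separated by CE. Activity gain or loss relative to DMSO.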

[11] = ATG_GATA_CIS: Attagene CIS-FACTORIAL HepG2 Assay for human GATA Binding Protein (AID 2282944); settings: HepG2 GATA cis-element reporter, Attagene multiplex mRNA; actives raise or lower the signal
How it was run: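 Transient MRTU transfection, HepG2, 24 h compound exposure. Total RNA → oligo(dT) RT → PCR → 6-FAM primer extension → HpaI cut → CE. Bidirectional fit vs DMSO.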

[12] = ATG_GLI_CIS: Attagene CIS-FACTORIAL HepG2 Assay for human Zinc Finger Protein GLI1 (AID 2282945); settings: HepG2, Attagene cis-factorial reporter mRNA, GLI element; actives raise or lower the signal
How it was run: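 Bidirectional curve fits relative to DMSO, using reporter mRNA levels from RT-PCR plus capillary electrophoresis. Cells were HepG2 transiently carrying cis-regulated reporter constructs, harvested 24 h after dosing.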

[13] = ATG_ISRE_CIS: Attagene CIS-FACTORIAL HepG2 Assay for human Interferon Regulatory Factor 1 (IRF1) binding to an Interferon-Stimulated Response Element (ISRE) (AID 2282948); settings: HepG2 ISRE cis-reporter (Attagene), mRNA transcription readout; actives raise or lower the signal
How it was run: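 Quantitation relies on labelled RT-PCR fragments separated by capillary electrophoresis. Human HepG2 cells bearing cis-promoter reporter constructs were treated 24 h; DMSO served as baseline for bidirectional fitting.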

[14] = ATG_M_32_CIS: Attagene CIS-FACTORIAL HepG2 Assay for M32 Transcription Factor (Internal Marker) (AID 2282949); settings: HepG2 Attagene cis-factorial M32 reporter, mRNA; actives raise or lower the signal;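 further: background control marker of the multiplexed CIS panel rather than a real target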
How it was run: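 Internal background marker read-out: RT-PCR/capillary electrophoresis fluorescence of reporter transcripts from transiently transfected HepG2 cells after 24 h chemical exposure. Activity fitted bidirectionally relative to DMSO negative control.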

[15] = ATG_M_06_CIS: Attagene CIS-FACTORIAL HepG2 Assay for M06 Transcription Factor (Internal Marker) (AID 2282950); settings: HepG2 Attagene CIS-FACTORIAL M06 internal marker reporter; actives raise or lower the signal
How it was run: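 Read-out is fluorescence of labelled reporter cDNA fragments resolved by capillary electrophoresis after RT-PCR. Cells: HepG2 carrying transfected cis-promoter reporter units, treated 24 h. Gain or loss of signal fitted relative to DMSO.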

[16] = ATG_MRE_CIS: Attagene CIS-FACTORIAL HepG2 Assay for human Metal Responsive Element (MRE) (AID 2282954); settings: HepG2 MRE cis-reporter transcription, Attagene multiplex; actives raise or lower the signal
How it was run: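 After a 24 h chemical exposure, transiently transfected HepG2 cells yield RNA whose reporter sequences are amplified, FAM-labelled and sized by capillary electrophoresis. Curves are fitted bidirectionally relative to DMSO.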

[17] = molecular target: Paired box protein Pax-6 (Homo sapiens) (UniProt P26367); assay: ATG_Pax6_CIS: Attagene CIS-FACTORIAL HepG2 Assay for human Paired Box 6 (PAX6) (AID 2282956); settings: HepG2 CIS-FACTORIAL PAX6 reporter transcription, RNA readout; actives raise or lower the signal
How it was run: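 After twenty-four hours of chemical exposure, transfected HepG2 cells are harvested for RNA. Cis-promoter reporter transcripts are amplified, fluorescently labelled and sized by capillary electrophoresis, with gain and loss of signal scored against DMSO.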

[18] = ATG_PXRE_CIS: Attagene CIS-FACTORIAL HepG2 Assay for human Pregnane X Receptor Element (PXRE) (AID 2282957); settings: HepG2 Attagene CIS-FACTORIAL PXRE reporter, mRNA; actives raise or lower the signal
How it was run: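 HepG2 cells transiently transfected with cis-element-driven multiplexed reporter units; after 24 h chemical exposure, reporter mRNA measured by RT-PCR, 6-FAM labelling, HpaI digestion and capillary electrophoresis. Bidirectional fitting relative to DMSO.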

[19] = molecular target: Transcription factor Sp1 (Homo sapiens) (UniProt P08047); assay: ATG_Sp1_CIS: Attagene CIS-FACTORIAL HepG2 Assay for human Specificity Protein 1 (Sp1) (AID 2282961); settings: HepG2 Sp1 cis-reporter transcription, actives raise or lower the signal
How it was run: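 Chemicals are dosed onto HepG2 cells transfected with multiple cis-promoter reporter constructs, and after 24 h reporter RNA is reverse-transcribed, PCR-amplified and resolved by capillary electrophoresis for fluorescence quantitation; activity is scored up or down against DMSO.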

[20] = molecular target: Signal transducer and activator of transcription 3 (Homo sapiens) (UniProt P40763); assay: ATG_STAT3_CIS: Attagene CIS-FACTORIAL HepG2 Assay for human Signal Transducer and Activator of Transcription 3 (STAT3) (AID 2282963); settings: HepG2, Attagene cis-factorial STAT3 reporter transcription; actives raise or lower the signal
How it was run: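 After a 24 h compound incubation, total RNA from MRTU-transfected HepG2 cells was converted to cDNA and reporter sequences PCR-amplified, labelled and profiled by capillary electrophoresis. Gain and loss of signal were referenced to DMSO.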

Measured: AC50

Sequence of Paired box protein Pax-6 (Homo sapiens) (P26367 whole entry, looked up): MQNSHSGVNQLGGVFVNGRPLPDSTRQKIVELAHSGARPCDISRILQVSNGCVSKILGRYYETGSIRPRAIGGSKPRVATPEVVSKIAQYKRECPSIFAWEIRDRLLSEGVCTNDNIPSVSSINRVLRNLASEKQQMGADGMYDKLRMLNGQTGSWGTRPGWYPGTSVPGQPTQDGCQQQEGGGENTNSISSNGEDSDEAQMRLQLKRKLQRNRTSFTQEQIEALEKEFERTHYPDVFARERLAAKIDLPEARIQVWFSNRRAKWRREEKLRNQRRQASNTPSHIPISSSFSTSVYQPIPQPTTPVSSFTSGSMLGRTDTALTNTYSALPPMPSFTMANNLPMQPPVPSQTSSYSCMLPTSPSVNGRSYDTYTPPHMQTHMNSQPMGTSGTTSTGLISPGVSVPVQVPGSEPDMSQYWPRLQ
Sequence of Hepatocyte nuclear factor 3-beta (Homo sapiens) (Q9Y261 whole entry, looked up): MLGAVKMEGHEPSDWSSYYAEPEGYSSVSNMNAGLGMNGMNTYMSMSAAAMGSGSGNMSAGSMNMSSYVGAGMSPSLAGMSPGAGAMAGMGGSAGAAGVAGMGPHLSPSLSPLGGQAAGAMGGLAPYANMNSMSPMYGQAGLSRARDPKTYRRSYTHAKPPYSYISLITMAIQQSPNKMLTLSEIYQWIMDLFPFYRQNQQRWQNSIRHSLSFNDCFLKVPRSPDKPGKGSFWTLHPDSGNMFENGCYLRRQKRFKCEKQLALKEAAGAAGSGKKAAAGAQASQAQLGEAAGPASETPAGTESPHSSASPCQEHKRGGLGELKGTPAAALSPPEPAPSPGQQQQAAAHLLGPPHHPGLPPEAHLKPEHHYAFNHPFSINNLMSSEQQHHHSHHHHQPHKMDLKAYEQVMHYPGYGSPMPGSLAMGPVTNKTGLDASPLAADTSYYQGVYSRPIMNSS
Sequence of Signal transducer and activator of transcription 3 (Homo sapiens) (P40763 whole entry, looked up): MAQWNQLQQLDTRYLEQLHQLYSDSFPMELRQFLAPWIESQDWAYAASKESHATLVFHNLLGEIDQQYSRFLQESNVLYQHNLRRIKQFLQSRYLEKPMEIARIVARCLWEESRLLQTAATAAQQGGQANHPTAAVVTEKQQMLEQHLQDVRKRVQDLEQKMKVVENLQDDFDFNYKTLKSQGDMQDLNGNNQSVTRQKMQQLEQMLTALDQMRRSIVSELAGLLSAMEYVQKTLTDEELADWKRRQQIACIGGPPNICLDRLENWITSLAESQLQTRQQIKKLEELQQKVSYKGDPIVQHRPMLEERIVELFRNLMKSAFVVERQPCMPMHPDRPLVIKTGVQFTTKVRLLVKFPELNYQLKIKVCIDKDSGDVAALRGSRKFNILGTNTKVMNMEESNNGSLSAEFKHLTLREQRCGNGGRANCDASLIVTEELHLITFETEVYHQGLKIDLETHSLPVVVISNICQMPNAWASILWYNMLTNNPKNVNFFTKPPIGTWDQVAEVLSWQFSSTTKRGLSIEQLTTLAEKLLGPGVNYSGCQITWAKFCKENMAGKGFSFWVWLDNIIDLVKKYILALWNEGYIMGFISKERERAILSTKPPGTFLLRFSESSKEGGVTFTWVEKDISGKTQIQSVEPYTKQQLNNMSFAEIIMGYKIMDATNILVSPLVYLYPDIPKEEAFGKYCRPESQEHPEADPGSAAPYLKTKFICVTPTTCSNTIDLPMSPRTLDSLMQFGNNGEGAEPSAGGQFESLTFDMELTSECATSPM
Sequence of Transcription factor E2F1 (Homo sapiens) (Q01094 whole entry, looked up): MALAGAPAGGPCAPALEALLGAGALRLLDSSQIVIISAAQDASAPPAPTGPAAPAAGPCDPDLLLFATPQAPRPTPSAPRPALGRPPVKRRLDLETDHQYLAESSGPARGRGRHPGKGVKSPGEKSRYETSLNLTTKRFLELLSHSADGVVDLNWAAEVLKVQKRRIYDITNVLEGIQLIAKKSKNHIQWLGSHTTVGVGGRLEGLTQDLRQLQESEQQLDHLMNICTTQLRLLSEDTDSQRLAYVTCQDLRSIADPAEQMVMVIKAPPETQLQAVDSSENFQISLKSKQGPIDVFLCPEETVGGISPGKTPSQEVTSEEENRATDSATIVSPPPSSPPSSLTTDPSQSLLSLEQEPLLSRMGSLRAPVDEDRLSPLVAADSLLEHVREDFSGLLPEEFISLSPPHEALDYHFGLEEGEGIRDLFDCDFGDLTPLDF
Sequence of Transcription factor Sp1 (Homo sapiens) (P08047 whole entry, looked up): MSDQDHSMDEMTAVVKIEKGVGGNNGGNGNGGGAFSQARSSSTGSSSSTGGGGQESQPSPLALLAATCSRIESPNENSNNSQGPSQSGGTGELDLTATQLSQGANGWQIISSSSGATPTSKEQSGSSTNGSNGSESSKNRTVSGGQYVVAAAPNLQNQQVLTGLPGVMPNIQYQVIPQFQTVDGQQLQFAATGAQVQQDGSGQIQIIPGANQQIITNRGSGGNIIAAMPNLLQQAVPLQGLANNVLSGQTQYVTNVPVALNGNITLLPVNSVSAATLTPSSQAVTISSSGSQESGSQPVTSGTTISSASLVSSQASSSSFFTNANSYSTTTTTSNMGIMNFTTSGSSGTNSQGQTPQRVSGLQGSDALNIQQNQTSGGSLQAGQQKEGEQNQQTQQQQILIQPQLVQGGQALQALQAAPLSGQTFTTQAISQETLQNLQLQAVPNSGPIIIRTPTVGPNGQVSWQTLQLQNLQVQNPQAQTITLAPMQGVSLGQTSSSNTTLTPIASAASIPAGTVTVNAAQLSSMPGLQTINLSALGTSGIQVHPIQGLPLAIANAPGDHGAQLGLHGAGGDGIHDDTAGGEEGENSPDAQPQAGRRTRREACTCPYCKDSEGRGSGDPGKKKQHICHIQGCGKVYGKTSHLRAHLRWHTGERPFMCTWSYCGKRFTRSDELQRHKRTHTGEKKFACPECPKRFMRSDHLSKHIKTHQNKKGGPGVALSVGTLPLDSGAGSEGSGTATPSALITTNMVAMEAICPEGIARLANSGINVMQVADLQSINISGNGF

O=C(NC(=O)c1c(F)cccc1F)Nc1ccc(Oc2ccc(C(F)(F)F)cc2Cl)cc1F
active: [13] 26.3 µM | [18] 3.15 µM
inactive: all other assays above

C=CCO
inactive: all assays above

[CH3][Sn]([CH3])([Cl])[Cl]
inactive: all assays above

CC(C)CCCCCCCOC(=O)c1ccccc1C(=O)OCCCCCCCC(C)C
active: [18] 1.19 µM
inactive: all other assays above

CC[N+](=O)[O-]
inactive: all assays above
